An excerpt weighted towards active compounds, which were near 3.1% of everything screened.
TR SRC2 fluor cs: counter-screen for TRb-SRC2 inhibitors: fluorescence interference; TRb/SRC2 Texas Red total fluorescence interference; Potency, µM (doses to about 106 µM); 280,000 tested, 0.29% active; AID 1479; active = well fitted curve in either direction with a large enough effect; inconclusive = small, poorly fitted or top-dose-only effect
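Human TRb ligand-binding domain at 0.6 uM with 20 nM Texas Red SRC2 peptide in Tris buffer containing 1 uM T3 and 5% DMSO, incubated with compound 5 h at ambient temperature. Total fluorescence (555/632 nm) calculated as parallel + 2 × perpendicular.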
Tau ThT inhib: tau fibrillization inhibition (ThT binding); 270,000 tested, 2.1% active; Potency, µM (titrated, usually from 57.4 µM), actives largely listed as inhibitors; P10636; recombinant tau K18 P301L, heparin-induced fibrillization, ThT fluorescence; note: nearly all actives have a fitted effect of over 55% in size
Target sequence (P10636 561-689 P618L limits assumed): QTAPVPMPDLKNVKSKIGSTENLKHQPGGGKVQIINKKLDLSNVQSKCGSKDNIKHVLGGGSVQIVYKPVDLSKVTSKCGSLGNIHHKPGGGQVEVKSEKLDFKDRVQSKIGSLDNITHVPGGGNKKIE
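ThT emission at 510 nm, taken 1 hr after adding 30 uM dye, quantifies aggregates formed when 20 uM heparin acts on human tau K18 P301L for 6 hr at 37 C.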
Tau fluor cs: counter-screen for tau fibril formation inhibitors; AID 1463; tau K18 P301L Alexa594 fluorescence, heparin fibrillization; Potency, µM (doses to about 57.7 µM); 280,000 tested, 0.93% active; note: nearly all actives have a fitted effect of over 55% in size
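Human tau K18 P301L (15 uM unlabeled, 0.24 uM Alexa 594-labeled) in 100 mM sodium acetate pH 7 with 20 uM heparin, 6 hr at 37 C. ThT 30 uM added, 1 hr ambient; Alexa 594 FP and total fluorescence read at 555/632 nm.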
TRb SRC2 PPI: TRbeta-SRC2 interaction inhibition | TRbeta-SRC2 peptide binding, fluorescence polarization; receptor liganded with 1 µM T3 | Potency, µM (doses to about 106 µM), most hits filed as inhibitors | 280,000 tested, 0.065% active | AID 1469; note: nearly all actives have a fitted effect of over 50% in size
Target sequence (P10828 whole entry, looked up): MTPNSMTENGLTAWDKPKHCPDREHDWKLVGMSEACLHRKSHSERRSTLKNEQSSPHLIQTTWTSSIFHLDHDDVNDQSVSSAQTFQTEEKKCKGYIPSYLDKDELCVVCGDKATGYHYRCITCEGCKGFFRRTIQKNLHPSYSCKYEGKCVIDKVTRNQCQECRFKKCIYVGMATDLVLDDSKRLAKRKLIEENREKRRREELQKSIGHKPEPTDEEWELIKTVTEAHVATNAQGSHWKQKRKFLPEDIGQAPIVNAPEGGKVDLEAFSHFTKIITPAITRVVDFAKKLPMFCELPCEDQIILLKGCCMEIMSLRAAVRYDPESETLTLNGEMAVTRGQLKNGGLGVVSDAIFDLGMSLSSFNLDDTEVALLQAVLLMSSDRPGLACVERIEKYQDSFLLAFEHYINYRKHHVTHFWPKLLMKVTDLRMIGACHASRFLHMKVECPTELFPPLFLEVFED
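Polarization signal, normalized between peptide-alone and full complex controls, measured compound effects on T3-liganded human TRb LBD (0.6 uM) binding 20 nM Texas Red SRC2 peptide after 5 hr.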
Tau FP inhib: blocks human tau fibril formation measured by polarization | P10636 | K18 P301L tau heparin fibrillization, Alexa594 FP, 6 h | Potency, µM (series often up to 57.7 µM), actives largely listed as inhibitors | 280,000 tested, 0.39% active; note: nearly all actives have a fitted effect of over 55% in size
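Read-out: fluorescence polarization of Alexa 594-labeled tau (0.24 uM), 555 nm excitation, 632 nm emission. Mixtures held 15 uM unlabeled K18 P301L, compound and 20 uM heparin, pH 7 acetate buffer, incubated 6 hr at 37 C.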
Each line names hits and unclear results; the compound was inactive in the other large screens; [ ] = remark or other dose. Unless noted, calls come from the whole dose curve; as a rule, active = well fitted curve in the direction sought with a large enough effect; inconclusive = small, poorly fitted or top-dose-only effect, or another doubt; inactive = no such curve, though single readings can be large; an effect the other way counts as inactive or inconclusive.

COc1ccc2c(c1)-c1c(ssc1=S)C(C)(C)N2	Tau ThT inhib 14µM, Tau fluor cs 16µM[quencher]
COC(=O)CC1c2ccccc2C(Cc2ccc(OC)cc2)C(C)N1C(=O)OC (stereo unspecified)	none
O=C(Nc1ccc(N2CCOCC2)cc1)C1CC(=O)N(c2ccccc2)C1 (stereo unspecified)	Tau ThT inhib 4.47µM
COc1cc(C(=O)O)ccc1O	none
Cc1nc(Nc2ccc(Cl)c(Cl)c2)sc1C(=O)Nc1ccccc1	Tau ThT inhib inconclusive, Tau fluor cs 11µM[quencher]
CCOc1ccc(Nc2nc3c(S(=O)(=O)c4ccc(C(C)C)cc4)nnn3c3ccsc23)cc1	Tau fluor cs inconclusive
S=C(NCc1ccncc1)Nc1ccc(Cl)cc1Cl	none
Cc1cc(N(CCO)CCO)ccc1N=Nc1cc(F)ccc1F	Tau ThT inhib 10µM, Tau fluor cs inconclusive
COCCN=c1scc(-c2cc(OC)c(OC)c(OC)c2)n1/N=C/c1c(C)[nH]c2ccccc12	Tau ThT inhib inconclusive, Tau fluor cs 7.9µM[quencher]
COc1ccc(C2CC(=O)Oc3c(C(CCN4CCCC(C)C4)c4cc(OC)c(OC)c(OC)c4)c(OC)cc(OC)c32)cc1 (stereo unspecified)	none (no result: Tau ThT inhib, Tau fluor cs, Tau FP inhib)
COc1c(OC(C)=O)ccc(/C=C/c2ccc3cccc(OC)c3n2)c1[N+](=O)[O-]	Tau ThT inhib 8.9µM, Tau fluor cs inconclusive
CNC(=S)N(CCc1c(C)[nH]c2ccc(C)cc12)Cc1cccs1	Tau ThT inhib inconclusive, Tau fluor cs 20µM[quencher]
CN1C(=O)/C(=C\c2cc(N=Nc3ccccc3)ccc2O)SC1=S	Tau ThT inhib 3.5µM, Tau fluor cs 4.5µM[quencher], Tau FP inhib inconclusive
CCCCCCCCCCCO	none (no result: Tau ThT inhib, Tau fluor cs, Tau FP inhib)
CCOc1ccc(/C=C2\SC(=S)N(NS(=O)(=O)c3ccccc3)C2=O)cc1OC	Tau ThT inhib 14µM
CCCCCCC(O)CCCCCCCCCCC(=O)O (stereo unspecified)	none (no result: Tau ThT inhib, Tau fluor cs, Tau FP inhib)
COc1ccc2c(c1OC)C[N+]1([O-])CCc3cc4c(cc3C1C2)OCO4 (stereo unspecified)	none
Cc1ccc(/C=N/Nc2nc3ccccc3s2)o1	Tau ThT inhib inconclusive, Tau fluor cs 14.1µM[quencher], Tau FP inhib inconclusive
CCOc1ccc(CNC(=O)c2cnc3sc(N4CCOCC4)nn3c2=O)cc1OC	TR SRC2 fluor cs 1995µM[quencher], TRb SRC2 PPI inconclusive
COC(=O)c1cc2oc3ccccc3c2n1Cc1ccc(C)cc1	none
Fc1c(F)c(C(F)(F)F)c(F)c(F)c1N/N=C\c1cccs1	Tau fluor cs 7.94µM[quencher]
COc1cc(OC)c(NC(=O)c2cn(C3CCCC3)c(=O)c3c2c2ccccc2n3C)cc1Cl	none
Clc1ccc2c(c1)c1cc(Cl)ccc1n2CN1CCOCC1	Tau ThT inhib inconclusive, Tau fluor cs inconclusive, Tau FP inhib 12.6µM
CCOc1ccc2nc(/N=C/c3c(C)[nH]n(-c4ccc(C)cc4)c3=O)sc2c1	Tau ThT inhib inconclusive
CC(=O)Nc1ccccc1C(=O)C(=O)Nc1ccc(C(=O)N2CCOCC2)cc1	none
CC(C)(C)OC(=O)N1CCC[C@H]1c1nnc(SCC(=O)Nc2ccc(Br)cc2)o1	none
O=S(=O)(Nc1cc(Sc2cccc3cccnc23)c(O)c2ccccc12)c1ccccc1	Tau ThT inhib 16µM, Tau fluor cs 16µM[quencher], Tau FP inhib inconclusive
COc1ccc(C2=C(Nc3ccc(Br)c(C)c3)c3ccccc3C2=O)cc1	Tau ThT inhib inconclusive, Tau fluor cs 4µM[quencher]
O=C(O)c1sc2cc(C(F)(F)F)cnc2c1-c1cccs1	none
CCN(CCCNC(=O)c1cc2c(=O)n(C)c3ccccc3c2s1)Cc1ccccc1	none
Cc1ccc(CNC(=O)CSc2ncc(S(=O)(=O)c3ccc(Br)cc3)c(=O)[nH]2)cc1	TR SRC2 fluor cs 0.4µM[quencher]
COc1cc(/C=C2\SC(=S)NC2=O)ccc1OS(=O)(=O)c1ccccc1	Tau ThT inhib 16µM, Tau fluor cs inconclusive
Cc1ccc(-c2nnc(Nc3ccc(O)cc3)c3ccccc23)cc1S(=O)(=O)N1CCN(C)CC1	Tau ThT inhib inconclusive, Tau fluor cs inconclusive
Fc1ccc(CNc2ncnc3c2c(-c2ccccc2)cn3-c2ccccc2)cc1	none
COc1cc2[nH]c(=O)n(CCCC(=O)NCc3ccccc3Cl)c(=O)c2cc1OC	none
CCOC(=O)C1=C(C)N=c2s/c(=C3/C(=O)Nc4ccccc43)c(=O)n2C1c1ccc(C)cc1 (stereo unspecified)	none
COC(OC)c1ccc(C#N)c(SCc2ccc(C)cc2)n1	Tau fluor cs inconclusive
CC(C)N1CCC(N2CCN(C3CCCC3)CC2CCO)CC1 (stereo unspecified)	none
Cc1ccc(C(=O)Nc2ccc(C(=O)N/N=C/c3c[nH]c4ccccc34)cc2)cc1	Tau ThT inhib 13µM, Tau fluor cs 14µM[quencher]
COc1ccc(/C=C/C(=O)c2c(OC)cc(O)cc2OC)cc1	none (no result: Tau ThT inhib, Tau fluor cs, Tau FP inhib)
Cc1ccc(Cl)cc1NC(=O)N1CCC2(CC1)Oc1ccccc1C(=O)N2Cc1ccccc1F	TR SRC2 fluor cs 35µM[quencher]
Cc1ccccc1-c1ccc(Nc2ccc(N3CCOCC3)cc2)nn1	Tau ThT inhib 14.1µM, Tau fluor cs inconclusive
COc1ccccc1N1CCN(C(=O)CCc2nnc3n(C)c(=O)c4sccc4n23)CC1	TR SRC2 fluor cs 22.4µM[quencher], TRb SRC2 PPI inconclusive
N[C@@H](Cc1cc(-c2ccc(Cl)cc2Cl)cc(CP(=O)(O)O)c1O)C(=O)O	none
COc1ccc(NC(=O)/C(C#N)=C\C=C\c2ccco2)cc1	Tau ThT inhib 2.5µM
O=C(NC(Cc1c[nH]c2ccccc12)C(=O)Nc1ccc(F)c([N+](=O)[O-])c1)c1cccs1 (stereo unspecified)	Tau ThT inhib inconclusive, Tau fluor cs 16µM[quencher]
COC(=O)c1ccc(-c2ccc(C3C4C=CCC(C)C4C(=O)N3Cc3ccccc3)c(F)c2)cc1 (stereo unspecified)	none (no result: Tau ThT inhib, Tau fluor cs, Tau FP inhib)
Cc1[nH]nc2c1C(c1ccc(-c3ccccc3C#N)o1)C(C#N)=C(N)O2 (stereo unspecified)	Tau ThT inhib 16µM
CCCN1C(=O)C2(c3ccccc31)c1c(oc3ccccc3c1=O)C(=O)N2CCCOC(C)C (stereo unspecified)	none
CC1=CC(=O)C=C(C)C1=NOc1ccccc1[N+](=O)[O-]	Tau ThT inhib inconclusive, Tau fluor cs inconclusive, Tau FP inhib inconclusive
Cc1ccccc1-n1ccnc1SCC(=O)NCc1ccco1	Tau ThT inhib inconclusive
O=C(N/N=C/c1cc([N+](=O)[O-])cc([N+](=O)[O-])c1O)/C(=C\c1cccs1)NC(=O)c1ccccc1	Tau ThT inhib 13µM
Cc1nn(-c2ccc(N3CCCC3)nn2)c(C)c1CCC(=O)N1CCN(c2ccccc2F)CC1	Tau FP inhib inconclusive
Cc1cccc(OCC(=O)NNC(=O)C2CCCCC2C(=O)O)c1 (stereo unspecified)	none
O=C(/C(=C/O)N=Nc1ccccc1)c1cccs1	Tau ThT inhib 28.2µM

Source: PubChem
